In PubChem BioAssay AID1117358 (Southern Research Institute, 2015):
The campaign covered roughly 2,300 compounds. About 160 (7%) were called active. The rule behind the calls is not given here. These entries were drawn from the full list. Entries with a potency or affinity are not part of this list.

Experiment: viability loss in Vero cells – cytotoxicity control for Vif-APOBEC3G degradation inhibitor project, dose response (AID 1117358)
Settings: CellTiter-Glo ATP luminescence, 72 h; series mostly up to 40 µM

Structure (SMILES)	outcome
CC(C(=O)N1CCOCC1)(c1ccccc1)c1ccccc1	inactive
COc1ccc(C(C)(C)C)cc1NC(=O)C1C2C=CC(C2)C1C(=O)O (centres undefined)	inactive
CC1CCCC(NC(=O)Cn2cc3c(n2)CCCCC3)C1C (centres undefined)	inactive
CCOC(=O)N1CCN(CC(=O)c2ccc3c(c2)CCN3C(C)=O)CC1	inactive
CCOC(=O)c1ccc(NC(=O)CSCc2ccco2)cc1	inactive
CCOc1ccc2[nH]c(=O)c(CN(Cc3nnnn3Cc3ccco3)C3CCCCC3)cc2c1	inactive
Cc1cc(C)n(CC(O)CN2c3ccccc3Sc3ccccc32)n1 (centres undefined)	inactive
COC(=O)COc1ccc(S(=O)(=O)NCc2ccco2)cc1Cl	inactive
CCOc1cc(Cl)c(S(=O)(=O)NCc2ccccn2)cc1Cl	inactive
O=C(Cn1ncc2c(=O)oc3ccccc3c21)N1CCCc2ccccc21	inactive
CCC(C)NS(=O)(=O)c1ccc(S(=O)(=O)N(CC(=O)Nc2ccccc2)CC2CCCO2)cc1 (centres undefined)	inactive
Cc1cccc(C)c1NC(=O)COC(=O)c1cc(-c2cccnc2)nc2ccccc12	inactive
CCOC(=O)CC1Sc2ccccc2NC1=O (centres undefined)	inactive
COc1cc(O)oc1C=Nc1ccccc1	inactive
Cc1ccc(S(=O)(=O)N=Nc2c(O)[nH]c3ccccc23)cc1	inactive
CCOC(=O)C1=C(CSc2nc(C)ccc2C#N)OC(N)=C(C#N)C1c1cccc(OC)c1OC (centres undefined)	inactive
Cc1nc(NC(=O)CN2CCOCC2)sc1-c1ccccc1	inactive
O=C(O)CC(C(=O)O)N1C(=O)/C(=C/c2ccc(-c3nc4ccccc4s3)o2)SC1=S (centres undefined)	inactive
O=C1CC(c2ccco2)CC(O)=C1C=Nc1ccc(Br)cc1 (centres undefined)	inactive
COc1ccc(OCC(=O)O/N=C(\N)Cc2ccc(Cl)cc2)cc1	inactive
CCC(=O)Nc1nc2ccc(NC(C)=O)cc2s1	inactive
CCOC(=O)N1CCC(NC(=O)c2cc3c(C)nc4ccccc4c3o2)CC1	inactive
CCOC(=O)C1CCN(C(=O)c2ccc(OC)cc2OC)CC1	inactive
COc1ccc(NC(=O)Nc2cccs2)cc1OC	inactive
CCOC(=O)Nc1nnc(-c2ccccc2OC)s1	inactive

Structure (SMILES)	outcome
C=CCOC(=O)CN1C(=O)c2ccccc2C1=O	inactive
COc1ccc(OC)c(NC(=O)CSc2nnc(CCCO)n2-c2ccccc2)c1	inactive
CCn1c(SCC(=O)n2c(C)c(C)c3ccccc32)nnc1-c1ccco1	inactive
CCOc1ccccc1CNC(=O)Cn1c(=O)oc2ccccc21	inactive
COc1ccccc1N1CCN(C(=O)c2cc(-c3cccs3)on2)CC1	inactive
Cc1ccccc1CS(=O)(=O)Cc1ccc(C(=O)N2CCOCC2)o1	inactive
CCOc1cc(C)nc(NCCc2ccc(OC)c(OC)c2)n1	inactive
COc1ccc(OC)c(NC(=O)NCc2ccc(F)cc2)c1	inactive
O=C1c2ccccc2C(=O)N1CCc1csc(-c2ccc(F)cc2)n1	inactive
Cc1cc(-c2cc(-c3ccc(Cl)cc3)nc(N)c2C#N)co1	inactive
COc1ccc(Oc2nc(C)cc(C)c2C#N)cc1	inactive
O=[N+]([O-])c1cc(/C=N\Nc2nccs2)ccc1O	inactive
CC(OC(=O)c1cccs1)C(=O)NCc1ccco1 (centres undefined)	inactive
CCc1nc(SCC(=O)Nc2ccc(C(=O)O)cc2)n[nH]1	inactive
CCc1cccc(NC(=O)Cn2ncn3c(cc4ccccc43)c2=O)c1	inactive
COCCNC(=O)COc1ccc(Br)cc1Cl	inactive
CSc1cccc(NC(=O)CN(c2cc(C)ccc2C)S(C)(=O)=O)c1	inactive
Cn1c(CN2CCOCC2)nc2cc(NC(=O)c3ccc(F)cc3)ccc21	inactive
N#Cc1nc(-c2ccco2)oc1N1CCN(c2ccccc2)CC1	inactive
CCC(C)(C)n1nnnc1C(c1cc2cc(C)ccc2[nH]c1=O)N1CCCc2ccccc21 (centres undefined)	inactive
O=C(OCc1ccc(Cl)cc1)c1cnccn1	inactive
O=C(CSc1nccn1Cc1ccccc1)Nc1nccs1	inactive
Cc1ccc(NC(=O)CCC(=O)NNC(=O)COc2cccc3ccccc23)c(C)c1	inactive
CS(=O)(=O)N(CC(=O)NCc1ccc2c(c1)OCO2)Cc1ccccc1	inactive
O=C(O)Cc1ccc(C(=O)c2ccccc2)s1	inactive

Structure (SMILES)	outcome
Oc1ccc(/C=N/NC2=NCCCCC2)c(O)c1	inactive
Cc1ccc(C)n1Cc1ccc(C(=O)O)cc1	inactive
CC(=O)C1CCN(Cc2ccccc2)CC1	inactive
Cn1cccc1C(=O)NC(=O)COC(=O)CC12CC3CC(CC(Br)(C3)C1)C2	inactive
O=C(COC(=O)c1cc(-c2ccco2)nc2ccccc12)NCc1ccc2c(c1)OCO2	inactive
Cc1nc(C(=O)N(C)C)nn1-c1cc(Cl)cc(Cl)c1	inactive
CCOC(=O)c1ccc(-n2ncc(C(=O)OCC)c2N)cc1	inactive
Cc1ccc(S(=O)(=O)N2CCC(C(=O)Nc3nnc(-c4ccco4)s3)CC2)cc1	inactive
CCN(CC)c1ccc(/C=N/n2c(C)cc(C)cc2=O)cc1	inactive
CCOc1ccc(Br)cc1/C=N/O	inactive
CCOc1ccc(N(CC(=O)NC2CCCCC2)S(=O)(=O)c2c(C)noc2C)cc1	inactive
Cc1onc(-c2ccccc2)c1C(=O)N1CCCc2ccccc21	inactive
C=CCn1c(SCC(=O)c2cc(C)n(C(C)COC)c2C)nc2sc(C)c(C)c2c1=O (centres undefined)	inactive
CCOC(=O)c1ccc(NS(=O)(=O)c2ccc3c(c2)oc(=O)n3C)cc1	inactive
Cc1nnc(-c2cnn(-c3ccccc3)c2N)n1Cc1cccc(C(F)(F)F)c1	inactive
C/C(=C1\SC(N2CCOCC2)=NC1=O)c1ccccc1	inactive
Cc1noc(C)c1C(=O)N1CCN(c2ncccn2)CC1	inactive
COc1ccc(NS(=O)(=O)c2cccc(Cl)c2Cl)cc1S(=O)(=O)N1CCCCC1	inactive
CCC(=O)N1CCN(c2ccccc2NC(=O)c2cccc(C)c2)CC1	inactive
O=C(NCc1ccc(Cl)cc1)c1ccccc1Oc1ccccc1	inactive
CCC(=O)NNc1ncnc2ccccc12	inactive
COC(=O)c1cccc(NC(=O)c2cccc(OC)c2)c1	inactive
COc1cc2c(cc1NC(=O)COC(=O)Cn1cnc3ccccc31)oc1ccccc12	inactive
CCOC(=O)N1CCC(Nc2c(-c3ccc(C)cc3)c(=O)c2=O)CC1	inactive
